Screening results as filed in PubChem.
An excerpt weighted towards active compounds, which were near 9.4% of everything screened.
Pf growth 48h: P. falciparum growth inhibition at 48 hours (one generation); P. falciparum luciferase growth in erythrocytes, 48 h; AID 504832; 310,000 tested, 5.9% active; Potency, µM (titrated, usually from 28.7 µM), without a hit: at the highest dose activity change, negative = inhibition, usual class: inhibitors; further: on the % scale 0 is the no-effect control and ±100 the full control effect
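Compounds are pin-transferred into medium, infected erythrocytes (2% hematocrit, 0.1% parasitemia final) are added, and plates sit one parasite generation at 37 C in 5% CO2. Detection reagent is then added and luminescence measured.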
Pf growth 96h: P. falciparum growth inhibition at 96 hours; P. falciparum luciferase reporter growth, 96 h; Potency, µM (highest dose often 28.7 µM), inactives show at the top dose activity change, negative = inhibition, usual class: inhibitors; 320,000 tested, 6.9% active; further: on the % scale 0 is the no-effect control and ±100 the full control effect
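Luminescence readout: decreased luciferase signal marks inhibited growth of reporter-expressing P. falciparum in infected red cells (2% hematocrit, 0.05% parasitemia final), exposed to compound two generations (96 h, 37 C, 5% CO2).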
SARS PLpro yeast: inhibitors of SARS-CoV papain-like protease in yeast; 330,000 tested, 0.19% active; Potency, µM (series often up to 32.9 µM), inactives show top-dose activity, positive = growth rescue, usual class: activators; AID 485353; S. cerevisiae expressing SARS-CoV PLpro, growth rescue; calls by dose curve; further: 0% is about no effect; nearly all actives have a fitted effect of over 55% in size
AMA1-RON2 inh: disrupts binding of P. falciparum AMA1 to RON2; AlphaScreen AMA1-biotinylated RON2 peptide binding; Potency, µM (doses to about 58.2 µM), for the others: top-dose activity change, negative = inhibition, actives largely listed as inhibitors; 360,000 tested, 0.2% active; AID 720542;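 further: 0% = vehicle wells and -100% = peptide control; nearly all actives have a fitted effect of over 45% in size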
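AMA1 (3D7) with his tag at 25 nM final met compounds first, then biotinylated RON2 peptide at 25 nM; detection used donor plus acceptor beads, 10 µg/mL apiece, read by AlphaScreen after 30 min at room temperature.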
* = called active by the depositor; ? = inconclusive; · = no result shown; ! = repeats disagree; [ ] = another dose, or the depositor's remark. Unless noted, the call rests on the fitted dose curve; in most records, active means well fitted curve in the direction sought with a large enough effect; inconclusive means small, poorly fitted or top-dose-only effect, or another doubt; inactive means no such curve, though single readings can be large; an effect the other way counts as inactive or inconclusive. Potency means the concentration at half of the fitted maximal effect.

SMILES | Pf growth 48h | Pf growth 96h | SARS PLpro yeast | AMA1-RON2 inh
Cn1c(=O)oc2cc(S(=O)(=O)N3CCC(N4CCCCC4)CC3)ccc21 | 37% | -5% | 2% | 1%
COC(=O)c1nc(NC(=O)C(C)C)n[nH]1 | ? | 5.9µM* | 2% | -6%
CCCN1Cc2cccc(C(=O)Nc3ccc(-c4nc5ccccc5[nH]4)cc3)c2C1=O | 2.3µM* | -13% | 8% | 0%
COc1ccc(S(=O)(=O)NCC(c2cccnc2)N2CCN(c3ccccc3)CC2)cc1C (centres undefined) | · | ? | -33% | -13%
CCCn1c(=O)c(C(=O)Nc2cccc(C)n2)c(O)c2ccccc21 | 103% | ? | -2% | 52%
CN(C(=O)c1ccc(NC(=O)Cc2ccc(NC(=O)C3CCCN(C(=O)C4CCCCC4)C3)cc2)cc1)C1CC1 (centres undefined) | ? | ? | 2% | 7%
O=C(NCc1ccccn1)c1cccc(S(=O)(=O)Nc2ccc(SC(F)F)cc2)c1 | 3% | 49% | -1% | 14%
COc1ccccc1N1C(=O)C(Cl)=C(Nc2ccccc2O)C1=O | 8% | 32% | -8% | 8%
Cc1ccc(NC(=O)CN(C)C(=O)c2ccc(NS(=O)(=O)c3cccc([N+](=O)[O-])c3)cc2)cc1 | · | · | 2% | 0%
COc1nc(C)ccc1-c1noc(-c2ccncc2)n1 | 212% | 7% | 2% | 1%
C/C(=N\NC(=O)c1ccc(Cl)cc1)c1ccc(Br)s1 | 7.4µM* | 2.6µM* | -4% | 9%
COc1ccc(C2c3c(-c4ccccc4)n[nH]c3C(=O)N2c2ccc(C(=O)O)cc2)cc1 (centres undefined) | ? | ? | 5% | 2%
CCC(=O)Oc1ccc2ccccc2c1CNC(=O)c1ccccc1 | ? | 9.3µM* | 2% | -9%
CN1C(=O)/C(=C/C=C2/CCCN2C)N(C)C1=S | 38% | 1.5µM* | -1% | ?
CC[C@]12c3[nH]c4ccc(OC)cc4c3CCN1C(=O)C(CC(=O)NCC13CC4CC(CC(C4)C1)C3)C[C@@H]2C(=O)N1CCN(C(=O)C2CC2)CC1 (some centres undefined) | · | · | -14% | -28%
COc1cc(C(N)=O)cc(Br)c1OC | 12% | 16% | ? | 12%
O=C(O)CSCCn1cccn1 | 23% | 13µM* | -3% | -5%
Cc1csc(NC(=O)C2CCN(S(=O)(=O)c3ccc4c(c3)oc(=O)n4C)CC2)n1 | · | 3.3µM* | -4% | 0%
CSc1ccc(CCNC(=O)CCc2nnc3ccc(N4CCCC4)nn23)cc1 | ? | 9.3µM* | 6% | -2%
CSCC[C@H](NC(=O)c1cc([N+](=O)[O-])ccc1Cl)c1nc2ccccc2[nH]1 | 12µM* | 15µM* | 15% | 3%
Cc1ccc2occ(/C=N/NC(=O)c3ccccc3Br)c(=O)c2c1 | 23% | 4.7µM* | -1% | 86%
CCC1=Nc2cc(C(=O)O)ccc2Sc2ccccc21 | 9% | ? | 11% | 6%
Cc1ccc(Cl)cc1NS(=O)(=O)c1cn(C)nc1C | 12% | 1% | 5% | -1%
CCNC(=O)CON=C1c2ccccc2-c2ccccc21 | 8% | -9% | ? | -6%[2.32 µM]
Cc1cccc(NC(=O)c2cc(-c3c(C)cc(C)cc3O)n[nH]2)c1 | 0% | 15µM* | 0% | 21%
SMILES | Pf growth 48h | Pf growth 96h | SARS PLpro yeast | AMA1-RON2 inh
COc1ccc(C)cc1N(C(=O)c1ccccc1F)c1nc2ccccc2s1 | 9.3µM* | 17µM* | -21% | -5%
COC(=O)c1ccc(C23CC4(C2)[C@H](CN(Cc2ccc(-c5ccccc5)cc2)[C@@H]4c2ccccc2)C3c2ccccc2)cc1 (some centres undefined) | ? | ? | 2% | 0%
O=S(=O)(c1cccs1)N1CN(C2CCCC2)c2nc3ccccc3nc21 | ? | ? | 0% | -2%
O=C(O)c1ccc(Nc2ccc(Cl)c(Cl)c2)c([N+](=O)[O-])c1 | 36% | ? | -5% | -8%
N#CC1(NC(=O)COC(=O)c2cc(O)c3ccccc3c2O)CCCCC1 | ? | 12µM* | 2% | -7%
CCC1(C)CC(CCN(Cc2ccco2)C(C)=O)(c2ccccc2)CCO1 (centres undefined) | ? | 4.1µM* | 1% | -4%
CCN(CC)c1nc2nonc2nc1N(CC)CC | -22% | 4.7µM* | 2% | -6%
COc1ccccc1-c1cc(=O)c2c(O)ccc([N+](=O)[O-])c2o1 | 12µM* | 10µM* | 2% | 59%
O=C(CSc1nnc(Cn2c(=O)sc3ccccc32)n1-c1ccccc1)Nc1nccs1 | ? | 4.7µM* | -6% | -9%
CC(C)(C)c1csc(NC(=O)c2ccc(Cl)s2)n1 | 3.7µM* | · | -12% | 19%
Cc1cccc(NC(=O)C[n+]2cccc(C)c2)c1 | ? | 0.66µM* | -4% | 9%
O=C(N/N=C/c1c[nH]c2ccccc12)C1COc2ccccc2O1 (centres undefined) | -4% | 10µM* | -17% | 19%[11.6 µM]
CN(C(=O)c1ccc(NC(=O)Cc2ccc(NC(=O)C3CCCN(C(=O)C4CCCC4)C3)cc2)cc1)C1CC1 (centres undefined) | ? | 12µM* | -4% | -2%
CCC(=O)N1CCc2cc(S(=O)(=O)CCC(=O)O)ccc21 | 14% | 7.4µM* | -2% | 5%
OCc1cn(Cc2ccc(O)c3ncccc23)cn1 | 5.2µM* | 6.6µM* | 5% | ·
CCC(C)(O)c1[nH]c2ccc(C(F)(F)F)cc2c1C (centres undefined) | -26% | 19% | · | -10%
OCCC1CN(Cc2ccc(Oc3ncccn3)cc2)CCN1C1CCCC1 (centres undefined) | 14% | ? | -1% | 0%
COC1=C(OC)C(=O)C(Sc2ccc3ccccc3c2)=CC1=O | · | · | · | 13µM*
O=c1[nH]c(=O)n(Cc2ccccc2)c(O)c1/C=N/NCCO | ? | -13% | 0% | 51%
NS(=O)(=O)c1ccc(CCNC(=O)C2CCCO2)cc1 (centres undefined) | 49% | ? | -1% | 1%
Cc1ccc(S(=O)(=O)CCC(=O)OCC(=O)N(Cc2ccccc2)C(C)C)cc1 | -1% | 25% | -2% | 19%
CCOC(=O)C1=C(CC)OC(N)=C(C#N)C1c1cccs1 (centres undefined) | -19% | · | 0% | 57%
c1ccc(-c2ccc(-n3ccnc3)cc2)cc1 | ? | ? | -11% | -14%
C/C(NC1CCCCC1)=C(/C#N)C(=O)NCCN1CCOCC1 | 4% | -10% | -6% | 18%
CC1CC(C)CN(S(=O)(=O)c2ccc3c(c2)oc(=O)n3CC(=O)NCc2cccnc2)C1 (centres undefined) | ? | 10µM* | 0% | 10%
